Screening results: PubChem, National Center for Advancing Translational Sciences (NCATS)
The list is not random: actives were taken first. Their share in the collection is about 2.4%.
D2 PAM-1 = potentiates the human D2 dopamine receptor allosterically | P14416 | DiscoveRx D2 beta-arrestin cells, luminescence, 90 min; 100% = 57 uM dopamine signal | potentiation, % (no concentration beside the values) | 0.23% of 360,000 active | AID 624464; in the data active means potentiation above about 50%; inconclusive means mostly about 30% to 49%
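PathHunter beta-arrestin assay in DiscoveRx D2 cells. Compounds were added with an EC20 of dopamine (50 nM final) for 90 min at 37 deg C. Luminescence was read 1 h after detection reagent, with 57 uM dopamine as the EC100 control.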
D2 ag-1 = D2 dopamine receptor (human) agonism; P14416; HEK293 T-REx D2 cells, calcium flux agonist mode; activation, % at 2 µM; 0.53% of 340,000 active; AID 485358;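 active means activation over 3 SD above normal in the single-dose calcium agonist read, cut at about 30% in these data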; further: 0% is about no effect
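In this primary screen, compounds producing a positive calcium signal within 180 s of addition to tetracycline-induced, force-coupled HEK293 Trex D2 cells are flagged; cells are dye-loaded with a no-wash calcium kit beforehand.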
D2 antagonist = antagonists of human D2 dopamine receptor | HEK293 TREx D2 cells, calcium flux, dopamine EC80 | 2% of 340,000 active | inhibition, % at 10 µM; in the data active means inhibition above about 30%; inactive means below that, where a call was filed; further: 0% is about no effect
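Cells plated overnight at 30 C with tetracycline; no-wash calcium dye, 30–90 min RT; 10 s baseline; compound pinned; 180 s read; EC80 dopamine added; another 180 s read.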
D2 PAM-2 = positive allosteric modulators of human D2 dopamine receptor; 0.34% of 340,000 active; P14416; potentiation, % at 10 µM; HEK293 T-REx D2, calcium flux, EC20 dopamine potentiation;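 active means potentiation over 3 SD above the plate norm, cut at about 30% in these data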; further: 0% is about no effect
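Calcium flux readout, no-wash dye, 1 read/s. Inducible HEK293 Trex D2 line, overnight 30 C. Compound alone 180 s (agonist flags), then EC20 dopamine, another 180 s to score potentiation.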
D2 ag-2 = agonists of human D2 dopamine receptor (beta-arrestin); P14416; DiscoveRx PathHunter D2 beta-arrestin, luminescence, 90 min; 100% = 57 uM dopamine signal; activation, % (test concentration not listed); 0.084% of 360,000 active; in the data active means activation above about 40%; inconclusive means between about 15% and that limit
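DiscoveRx PathHunter D2 beta-arrestin cells (2,100/well) attached overnight, then compound-stimulated 90 min at 37 C in HBSS/10 mM HEPES/0.1% Tween-20 buffer; beta-galactosidase complementation read by luminescence after 1 h at ambient temperature. Dopamine 57 uM final (EC100) as control.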
D3 ag = confirmation of human D3 dopamine receptor agonists, beta-arrestin | shares compounds with D2 ag-1 | 4% of 2,300 active | DiscoveRx D3 beta-arrestin cells, luminescence, 90 min | Potency, µM (doses to about 76.9 µM), for inactives: top-dose activation, hits mostly activators | AID 720506;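 further: potency means the concentration at half of the fitted maximal effect; 100% = dopamine control response; nearly all actives have a fitted effect of over 70% in size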
Target sequence (P35462 whole entry, looked up): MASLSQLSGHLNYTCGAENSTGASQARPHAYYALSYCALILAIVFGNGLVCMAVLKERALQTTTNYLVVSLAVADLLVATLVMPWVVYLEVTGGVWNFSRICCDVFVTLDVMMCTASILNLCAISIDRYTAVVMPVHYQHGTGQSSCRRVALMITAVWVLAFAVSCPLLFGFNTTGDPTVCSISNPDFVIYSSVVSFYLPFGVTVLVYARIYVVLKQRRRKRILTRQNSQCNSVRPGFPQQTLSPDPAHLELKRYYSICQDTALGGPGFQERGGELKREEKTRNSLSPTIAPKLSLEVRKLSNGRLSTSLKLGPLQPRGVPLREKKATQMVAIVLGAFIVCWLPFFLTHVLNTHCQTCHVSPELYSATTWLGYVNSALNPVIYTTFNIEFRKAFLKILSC
D2 ag-3 = counter-screen for D3 agonists: human D2 dopamine receptor agonism. shares compounds with D2 ag-1. DiscoveRx PathHunter D2 beta-arrestin, luminescence, 90 min; response scale: percent relative to full dopamine signal. Potency, µM (top dose mostly 76.9 µM), for inactives: top-dose activation, hits mostly activators. 5.9% of 2,300 active. AID 720507; further: potency means the concentration at half of the fitted maximal effect; % of control where 0% means no effect; nearly all actives have a fitted effect of over 70% in size
* = called active by the depositor; u = inconclusive; x = not tested or not shown. Unless noted, the call rests on the fitted dose curve; in most records, active means well fitted activation curve with a large enough effect; inconclusive means small, poorly fitted or top-dose-only effect; inactive means flat fitted curve, though single readings scatter.

SMILES	D2 PAM-1	D2 ag-1	D2 antagonist	D2 PAM-2	D2 ag-2	D3 ag	D2 ag-3
O=C(CN1CCc2ccccc2C1)Nc1ccccc1F	1.0	46.7*	64.5*	-17.5	u	u	22.6%
COCc1cc(C)nc(SCc2ccc(F)cc2)c1C#N	-0.6	0.3	41.6*	9.3	-4.0	-10.0%	-1.7%
CCOC(=O)C(NC(=O)c1ccccc1Cl)(Nc1ccc(C)c(C)c1)C(F)(F)F (stereo not given)	-8.8	-0.7	-1.3	12.6	2.5	x	x
Cc1ccc(CC(=O)NC2CCN(Cc3ccccc3)CC2)cc1	-11.6	0.3	-3.1	-14.4	-2.1	x	x
CCCCN(CC)CCCNC(=O)CN1C(=O)CSc2ccc(S(=O)(=O)N3CCOCC3)cc21	-8.1	23.0	-22.1	-17.9	4.2	-6.3%	2.9%
CCOC(=O)N1CCC(N2CCCC(C(=O)c3ccccc3OC)C2)CC1 (stereo not given)	10.1	73.7*	70.3*	-14.8	u	-2.4%	u
O=C(c1cc2nc(-c3cccs3)cc(C(F)(F)Cl)n2n1)N1CCCc2ccccc21	-6.0	0.5	19.0	13.0	-4.6	x	x
CC(=O)Nc1ccc(Oc2ccc(-c3noc(C)n3)cc2)cc1	4.5	0.3	16.3	-13.8	0.7	x	x
C[C@@H]1CCCCCCCCC(=O)OCCN1C(=O)OC(C)(C)C	0.1	0.9	12.6	-3.9	-1.1	2.5%	2.0%
O=C(CN1CCN(c2ccccn2)CC1)Nc1ccc(F)cc1F	-0.8	59.4*	24.8	-17.0	10.6	29.8%	u
CCOc1cccc(CC(=O)Nc2ccc3nc(N4CCCCC4)cc(C)c3c2)c1OCC	x	x	x	-10.4	x	x	x
CCc1ccccc1OCCCN1CCCC1	-3.9	x	x	-13.3	7.3	x	x
Cc1ccccc1OCC(=O)Nc1nnc(S(=O)(=O)N2CCCCCC2)s1	x	-0.9	x	13.4	x	x	x
COc1ccc(S(=O)(=O)NCC(c2ccc3c(c2)OCO3)N2CCN(c3ccccc3)CC2)cc1 (stereo not given)	28.1	66.1*	72.8*	-26.3	u	15.9%	11.2µM*
CCCCC(=O)Nc1ccc2oc(-c3ccncc3)nc2c1	-7.6	x	x	x	-1.5	x	x
CC1CCN(c2nn3c(=O)c(C(=O)NC(C)C)cnc3s2)CC1	x	0.4	x	0.3	x	x	x
COC(=O)C1CCN(CCCOc2ccc(CN3CCN(c4ccc([N+](=O)[O-])cc4)CC3)cc2)CC1	29.9	69.3*	84.1*	-15.1	45.4*	u	u
COc1ccc(C(=O)Nc2ccc(Cl)c(Cl)c2)c(OC)n1	-8.9	0.3	-1.9	-8.6	0.8	x	x
O=C(CCc1nc2ccccc2c(=O)[nH]1)Nc1ccc(Cl)c(Cl)c1	15.0	70.4*	54.3*	-22.8	u	u	u
Cc1ccc(N2C(=O)c3cccc4c(N5CCN(C)CC5)ccc(c34)C2=O)c2cccnc12	-7.9	32.0*	5.7	-15.0	-3.5	-7.1%	-1.2%
c1ccc(CCNCCOc2ccccc2)cc1	-6.9	56.1*	48.1*	-25.3	13.6	0.5%	11.1%
CCc1cccc(NC(=O)CN2c3ccccc3S(=O)(=O)c3ccccc32)c1	x	0.4	x	-4.8	x	x	x
CCCN(CCC)CCCNC(=O)CC(C(=O)N1CCc2ccccc21)n1ccnc1 (stereo not given)	2.5	8.0	-11.0	-17.1	1.6	-16.7%	-2.0%
O=C(CCCCCn1c(=O)[nH]c2ccccc2c1=O)NCc1cccc(Cl)c1	x	x	x	2.9	x	x	x
Cc1ccc(CNS(=O)(=O)c2c(C)nc3sc(C)cn3c2=O)cc1	x	-0.6	x	1.1	x	x	x
SMILES	D2 PAM-1	D2 ag-1	D2 antagonist	D2 PAM-2	D2 ag-2	D3 ag	D2 ag-3
COc1ccccc1-c1noc(-c2ccc(NCCc3ccccc3)c([N+](=O)[O-])c2)n1	x	x	x	6.0	x	x	x
CCN(CC)c1ccc2cc(S(=O)(=O)c3ccc(C)cc3)c(=O)oc2c1	-2.3	28.7	4.9	2.3	1.5	-2.5%	1.7%
O=c1/c(=C\c2cc([N+](=O)[O-])cc([N+](=O)[O-])c2O)sc2nc3ccccc3n12	20.5	-0.3	31.0*	-9.1	4.3	-1.6%	1.2%
C[C@]12CCC(O)CC1CCC1C2CC[C@]2(C)C(c3cc(C(F)(F)F)n[nH]3)CCC12 (stereo not given in full)	5.4	16.4	44.1*	10.7	-3.2	u	u
CCN1CCc2nc(NC(=O)c3ccccc3)sc2C1	7.1	0.8	-25.2	15.2	-4.0	x	x
Cn1c(CCN2CCN(c3ccccn3)CC2)nc2cc(NS(=O)(=O)c3ccccc3)ccc21	-24.8	x	x	x	12.8	u	u
COc1ccccc1OCCCCN1CCCCC1	-5.9	x	x	-19.4	1.9	x	x
COc1cccc(CNC(=O)C2CCN(S(=O)(=O)c3c(C)noc3/C=C/c3cccs3)CC2)c1	x	1.0	x	6.6	x	x	x
COc1ccc(C(=O)NNC(=O)Cc2ccc([N+](=O)[O-])cc2)cc1	-11.3	42.0*	-13.4	-20.9	-0.4	1.1%	-2.4%
COc1ccc(/C=N/NC(=O)CCN2CCN(c3ccccc3)CC2)c(OC)c1OC	-10.4	79.6*	84.0*	-23.6	u	10.7%	u
COc1ccc(-c2cc(=O)oc3cc(OC(C)C(=O)NC(Cc4c[nH]c5ccc(O)cc45)C(=O)O)ccc23)cc1 (stereo not given)	-13.9	4.7	-21.6	-5.1	4.0	x	x
O=C(c1cc(-c2ccco2)on1)N1CCN(c2ccccc2)CC1	-3.8	45.3*	0.3	-14.0	-0.2	-5.5%	-0.4%
O=C(CSc1nnc(-c2cccc(Br)c2)o1)N1CCOCC1	5.4	0.4	12.7	2.0	-0.9	-4.4%	3.1%
CCCSCCCNC(=O)c1ccccc1NC(=O)C1=CSCCO1	-6.8	28.1	7.0	-6.9	-0.7	2.2%	-0.6%
C/C(=N\O)c1ccco1	-11.2	-1.1	4.1	15.5	-3.6	-1.8%	2.1%
Cn1nc(C(F)(F)F)c(-c2ccc(F)cc2)c1NC(=O)c1ccco1	-3.3	-0.2	-5.7	-3.1	0.8	0.6%	2.0%
OCC1(Cc2ccc(Cl)cc2)CCN(CCCc2ccccc2)CC1	-0.1	77.6*	69.1*	-10.5	40.6*	-4.6%	u
O=C(NCCN1CCN(c2ccccc2)CC1)Nc1ccc(Cl)cc1	-3.8	75.3*	82.2*	-29.1	7.1	21.3%	u
CNC[C@H](O)c1cccc(O)c1	5.5	76.8*	90.9*	-27.7	2.2	-1.0%	u
COC(=O)/C=c1/s/c(=C(/C#N)C(=O)N2CCCCC2)n(-c2ccccc2)c1=O	-6.3	0.9	-12.9	-1.8	-5.0	x	x
